Source: PubChem BioAssay
Shown are actives, neighbours in structure and some others; about 19% of the full set was active somewhere.
DT40 TDP1 CPT: DT40-hTDP1 cell growth loss with CPT | 420,000 tested, 12% active | Potency, µM (series often up to 46.2 µM), most hits filed as inhibitors | AID 686979 | chicken DT40 Tdp1-/-;hTDP1 cells + 20 nM CPT, ATP luminescence, 48 h; further: nearly all actives have a fitted effect of over 55% in size
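Chicken DT40 Tdp1-/- cells stably complemented with human TDP1 were seeded at 400 cells/well in medium containing 20 nM camptothecin, exposed to pin-transferred compounds, and grown at 37 °C for at least 48 hr. Viability was read as ATP luminescence.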
HT1080 IDH1KD tx: toxicity to HT-1080 IDH1 knockdown cells (counter line) | HT-1080 IDH1 knockdown viability, ATP luminescence, 48 h | Potency, µM (titrated, usually from 46.1 µM), hits mostly cytotoxic | 360,000 tested, 2% active
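% activity derives from luminescence (CellTiter-Glo), normalised to DMSO and no-cell wells. HT-1080-IDH1KD cells, 750/well, had 48 h compound exposure at 37 °C.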
IL1B secr inh: blocks inflammasome-driven IL-1 beta release. THP-1 LPS/ATP IL-1B secretion, AlphaLISA, 16 h; active compounds read low. activity change, % at 57.5 µM. 360,000 tested, 4.7% active. AID 743279; in the data active means activity change below about -50%; inconclusive means mostly about -30% to -49%
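Secreted IL-1B measured by AlphaLISA bead assay after 16 h compound exposure of THP-1 cells; compounds (final up to 57.5 uM) added 1 h before LPS (250 ng/mL) and ATP (1.25 mM) stimulation; lower signal means less secretion.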
HT1080-NT tox: kills 2HG-producing HT-1080-NT fibrosarcoma cells | Potency, µM (doses to about 46.1 µM), usual class: cytotoxic | 360,000 tested, 1.6% active | HT-1080-NT fibrosarcoma viability, CellTiter-Glo ATP luminescence, 48 h;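 further: NT is the 2HG producing partner of a matched IDH1 knockdown line; nearly all actives have a fitted effect of over 55% in size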
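Viability by CellTiter-Glo luminescence after 48 h compound exposure at 37C of HT-1080-NT cells (750/well, RPMI, 5% FBS). % activity scaled between DMSO wells and medium-only wells, then curve-fitted and categorized by curve class.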
TDP1 cell noCPT: qHTS for Inhibitors of human tyrosyl-DNA phosphodiesterase 1 (TDP1): qHTS in cells in absence of CPT | DT40 Tdp1-/- hTDP1 cells, no CPT, ATP luminescence, 48 h | Potency, µM (doses to about 46.2 µM), actives largely listed as inhibitors | 420,000 tested, 15% active | AID 686978, 2013; further: nearly all actives have a fitted effect of over 55% in size
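Compound effects on proliferation are scored in DT40 Tdp1-/-;hTDP1 cells in the absence of CPT. ATP levels (CellTiter-Glo luminescence) are recorded after a ≥48 hr, 37 °C incubation.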
Numbers stand for hits; [ ] = remark or other dose. Unless noted, the call rests on the fitted dose curve; in most records, active means well fitted curve in the direction sought with a large enough effect; inconclusive means small, poorly fitted or top-dose-only effect, or another doubt; inactive means no such curve, though single readings can be large; an effect the other way counts as inactive or inconclusive.

CCOc1ccccc1NC(=O)c1nn(C)c2c1CSc1ccccc1-2 was read as DT40 TDP1 CPT inconclusive and TDP1 cell noCPT 18µM.
For O=NN(C(=O)NC1CCC(C(=O)O)CC1)C1CCC(C(=O)O)CC1 (stereo not given) the results were DT40 TDP1 CPT inactive, HT1080 IDH1KD tx inactive, IL1B secr inh inactive, HT1080-NT tox inconclusive and TDP1 cell noCPT inactive.
C[C@H](NC(=O)c1nc[nH]c1C(=O)N(C)CCO)c1ccccc1 was read as DT40 TDP1 CPT inactive, HT1080 IDH1KD tx inactive, IL1B secr inh inactive, HT1080-NT tox inactive and TDP1 cell noCPT inactive.
For COc1ccccc1CN1CC(C(=O)NCC2(O)CCCCC2)CCC1=O (stereo not given) the results were DT40 TDP1 CPT inactive, HT1080 IDH1KD tx inactive, IL1B secr inh inactive, HT1080-NT tox inactive and TDP1 cell noCPT inactive.
Screening CCC(=O)N1CCc2cc(Br)cc(S(=O)(=O)CCC(=O)Nc3ccc(C)c(F)c3)c21 returned DT40 TDP1 CPT inactive and TDP1 cell noCPT inactive.
Screening CC(C)(C)OC(=O)N1CCCC(C(=O)Nc2cccc(C(=O)N3CCCC3)c2)C1 (stereo not given) returned DT40 TDP1 CPT inactive, HT1080 IDH1KD tx inactive, IL1B secr inh inactive, HT1080-NT tox inactive and TDP1 cell noCPT inactive.
Screening O=C(CN1CCN(S(=O)(=O)c2ccc(F)cc2)CC1)Nc1ccnn1C1CCCC1 returned DT40 TDP1 CPT inactive, HT1080 IDH1KD tx inactive, IL1B secr inh inactive, HT1080-NT tox inactive and TDP1 cell noCPT inconclusive.
Screening COCc1cccc(-c2csc(C(C)(O)c3cccc(OC)c3)n2)c1 (stereo not given) returned DT40 TDP1 CPT 13µM, HT1080 IDH1KD tx inconclusive, IL1B secr inh inactive, HT1080-NT tox inconclusive and TDP1 cell noCPT inconclusive.
Screening Cc1ccc(Nc2nc3ccccc3c3nncn23)cc1C returned DT40 TDP1 CPT 8.2µM and TDP1 cell noCPT 16µM.
Screening CCc1ccc(C(=O)NNC(=O)[C@H](C)NC(=O)c2ccco2)cc1 returned DT40 TDP1 CPT inactive, HT1080 IDH1KD tx inactive, IL1B secr inh inactive, HT1080-NT tox inactive and TDP1 cell noCPT inactive.
Nc1cc(OC(=O)c2c(F)cccc2Cl)nn1S(=O)(=O)c1ccccc1 was read as DT40 TDP1 CPT inactive, HT1080 IDH1KD tx inactive, IL1B secr inh -93.5, HT1080-NT tox inactive and TDP1 cell noCPT inactive.
For Cc1ccc(N(Cc2ccccc2)C(=O)c2cc(S(=O)(=O)N3CCOCC3)ccc2C)cc1 the results were DT40 TDP1 CPT 20.6µM, HT1080 IDH1KD tx inactive, IL1B secr inh inactive, HT1080-NT tox inactive and TDP1 cell noCPT 13µM.
For COc1ccc(CC(=O)N2CCN(S(=O)(=O)c3cccs3)CC2)cc1OC the results were DT40 TDP1 CPT inactive, HT1080 IDH1KD tx inactive, IL1B secr inh inactive, HT1080-NT tox inactive and TDP1 cell noCPT inactive.
For CCOC(=O)c1c(NC(=O)Cc2cccs2)sc(C(=O)NC2CCCC2)c1C the results were DT40 TDP1 CPT inactive, HT1080 IDH1KD tx inactive, IL1B secr inh inactive, HT1080-NT tox inconclusive and TDP1 cell noCPT inactive.
For O=C(N1CCCCCC1)N1CCN(S(=O)(=O)c2cccc([N+](=O)[O-])c2)CC1 the results were DT40 TDP1 CPT inconclusive, HT1080 IDH1KD tx inactive, IL1B secr inh inactive, HT1080-NT tox inactive and TDP1 cell noCPT inconclusive.
`COc1cccc(OCc2cc(C(=O)N3CCN(C)C(c4ccccc4)C3)no2)c1` (stereo not given) gave DT40 TDP1 CPT 26µM, HT1080 IDH1KD tx inactive, IL1B secr inh inactive, HT1080-NT tox inactive and TDP1 cell noCPT inconclusive.
For Cc1ccsc1C(=O)N1CCC1(C)C(=O)NCC(C)(C)C (stereo not given) the results were DT40 TDP1 CPT inactive, HT1080 IDH1KD tx inactive, IL1B secr inh inactive, HT1080-NT tox inactive and TDP1 cell noCPT inactive.
CCOCCN1CCN(c2c(C)c(C)nc3cc(-c4cc(OC)cc(OC)c4)nn23)CC1 was read as DT40 TDP1 CPT inconclusive, HT1080 IDH1KD tx inactive, IL1B secr inh inconclusive, HT1080-NT tox inconclusive and TDP1 cell noCPT 26µM.
`COC(=O)CC1[C@@]2(C)C[C@]34OC5(C)OC6(C7CC(=O)OC(c8ccoc8)[C@]7(C)CCC6(O5)[C@]13C)C(OC(C)=O)[C@]4(OC(C)=O)C2OC(C)=O` (stereo not given in full) gave DT40 TDP1 CPT inactive and TDP1 cell noCPT inactive.
`CCOC(=O)CSC1=C(C#N)C(c2ccc3c(c2)OCO3)CC(=O)N1` (stereo not given) gave DT40 TDP1 CPT inconclusive, HT1080 IDH1KD tx 9.2µM, IL1B secr inh inactive, HT1080-NT tox 16.4µM and TDP1 cell noCPT 20.6µM.
`CCOc1cc(C2CC(=O)Nc3cc4c(cc32)OCCO4)ccc1O` (stereo not given) gave DT40 TDP1 CPT 18µM and TDP1 cell noCPT inconclusive.
Screening O=C(NCCCO)C(=O)c1c(-c2ccccc2)cc2ccccn12 returned DT40 TDP1 CPT inactive, HT1080 IDH1KD tx inactive, IL1B secr inh inactive, HT1080-NT tox inactive and TDP1 cell noCPT inactive.
Screening Cc1nn(C)c2c1c(C(F)(F)F)cc(=O)n2CC(=O)N1CCCCC1 returned DT40 TDP1 CPT inconclusive and TDP1 cell noCPT inactive.
Cc1cccc(N2CCN(C3=NC(=O)/C(=C\c4cn[nH]c4-c4ccccc4)S3)CC2)c1 was read as DT40 TDP1 CPT 6.5µM, HT1080 IDH1KD tx inactive, IL1B secr inh inactive, HT1080-NT tox inactive and TDP1 cell noCPT 2.1µM.
Screening COc1ccccc1N1CCN(C(=O)CSc2nnc3c4ccccc4n(CC(=O)O)c3n2)CC1 returned DT40 TDP1 CPT inactive, HT1080 IDH1KD tx inactive, IL1B secr inh inactive, HT1080-NT tox inactive and TDP1 cell noCPT inactive.
CCCN(CCC)S(=O)(=O)c1ccc(C(=O)Nc2cccc(-c3nc4ccccc4[nH]3)c2)cc1 was read as DT40 TDP1 CPT 4.6µM and TDP1 cell noCPT 4.6µM.
Screening Cc1ccc(C)c(N2CCN(C(=O)CCn3c(=O)[nH]c4ccccc4c3=O)CC2)c1 returned DT40 TDP1 CPT 16µM and TDP1 cell noCPT 12µM.
For COc1cccc(CN2CCC(Oc3ccc(C(=O)NCc4ccccn4)cc3)CC2)c1O the results were DT40 TDP1 CPT inactive, HT1080 IDH1KD tx inactive, IL1B secr inh inactive, HT1080-NT tox inactive and TDP1 cell noCPT inactive.
`COCC1CCN(Cc2nc(-c3ccc4c(c3)OCO4)no2)C1` (stereo not given) gave DT40 TDP1 CPT inactive, HT1080 IDH1KD tx inactive, IL1B secr inh inactive, HT1080-NT tox inactive and TDP1 cell noCPT inactive.
`COc1ccc(S(=O)(=O)N2CCOC2CNC(=O)C(=O)NCCCN(C)C)cc1C` (stereo not given) gave DT40 TDP1 CPT inactive, HT1080 IDH1KD tx inactive, IL1B secr inh inactive, HT1080-NT tox inactive and TDP1 cell noCPT inactive.
